A short description of assay [1]: Nuclear factor erythroid 2-related factor 2/antioxidant responsive element (Nrf2/ARE) small molecule agonists: qHTS cell viability counter screen in human keratinocytes (AID 1919968; active means well fitted curve in the direction sought with a large enough effect in the repeat runs; an effect the other way counts as inactive or inconclusive; further: nearly all actives have a fitted effect of over 55% in size). Summed up:
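Stably transfected HaCaT (KeratinoSens), 1,500/well. Test agents in DMSO were applied for 23 h, 37 C/5% CO2. CellTiter-Fluor was incubated 1 h before the fluorescence read.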
In general terms: In qHTS, concentration-response curves come from the screen itself.

Assay [2] can be described thus: Nuclear factor erythroid 2-related factor 2/antioxidant responsive element (Nrf2/ARE) small molecule agonists: luciferase reporter gene qHTS assay in human keratinocytes (AID 1919969). Further: nearly all actives have a fitted effect of over 35% in size. Further: potency means the concentration at half of the fitted maximal effect.
In assay [3] the target is Gonadotropin-releasing hormone receptor (Homo sapiens) (UniProt P30968). As to the kind of experiment: Human gonadotropin-releasing hormone receptor (GnRHR) small molecule agonists, calcium flux assay in GnRHR-HEK293 cells (AID 1920063). Further: nearly all actives have a fitted effect of over 35% in size. Summed up:
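Stable human GnRHR HEK293 line. 18 h plating, then calcium dye for 1 h at 37 C. Agonist-mode compound addition from DMSO stocks; fluorescence monitored 3 min.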

The target in assay [4] is KiSS-1 receptor (Homo sapiens) (UniProt Q969F8). As to the kind of experiment: Human kisspeptin (KISS1R) small molecule agonists, calcium flux assay in KISS1R-HEK293 cells (AID 1920064; active means well fitted curve in the direction sought with a large enough effect in the repeat runs; an effect the other way counts as inactive or inconclusive). Summed up: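 After overnight (18 h) culture at 37 C/5% CO2, human KISS1R-HEK293 cells received calcium dye for 1 h, then test compound; emission at 540 nm (excitation 480 nm) was tracked for 3 min.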
Sequence of KiSS-1 receptor (Homo sapiens) (Q969F8 whole entry, looked up): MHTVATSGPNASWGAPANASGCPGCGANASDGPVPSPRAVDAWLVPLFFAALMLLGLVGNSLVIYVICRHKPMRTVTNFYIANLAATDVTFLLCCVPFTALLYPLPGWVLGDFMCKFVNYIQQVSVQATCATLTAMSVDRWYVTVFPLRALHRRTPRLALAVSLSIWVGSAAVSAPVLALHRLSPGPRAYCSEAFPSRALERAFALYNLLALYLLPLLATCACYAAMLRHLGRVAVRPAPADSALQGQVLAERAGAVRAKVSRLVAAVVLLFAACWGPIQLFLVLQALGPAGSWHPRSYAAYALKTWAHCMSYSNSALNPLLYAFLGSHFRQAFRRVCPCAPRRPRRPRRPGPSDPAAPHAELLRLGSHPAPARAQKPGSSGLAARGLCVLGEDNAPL

Assay [5] is described as follows: G protein-coupled receptor (GPCR) small molecule agonists, calcium flux assay: HEK293 wild type cell line counter screen (AID 1920065). Summed up:
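Following 18 h incubation at 37 C/5% CO2, plates got calcium dye for 1 h; compounds, ATP or DMSO were then pinned in and fluorescence followed kinetically (480/540 nm).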
For orientation: Calcium assays in cells follow changes in intracellular calcium, usually with a dye or a luminescent sensor.

Assay [6] is described as follows: p53 small molecule agonists, cell-based qHTS assay with human liver microsomes (AID 1963577). Summed up: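 Compounds act here after metabolic activation: human liver microsomes and NADPH, both at 0.5 mg/mL final, were co-added to p53RE-bla cells. Incubation ran 16 h at 37 C, followed by LiveBLAzer detection.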
Assay [7] in a line: p53 small molecule agonists, cell-based qHTS assay with rat liver microsomes (AID 1963578). Summed up: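 Read-out is beta-lactamase reporter fluorescence (LiveBLAzer, 2 h, room temperature, dark) in p53RE-bla cells treated 16 h at 37 C with compound, rat liver microsomes and NADPH, both 0.5 mg/mL final.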
The nature of assay [8]: p53 small molecule agonists, cell-based qHTS assay with human liver microsomes: qHTS cell viability counter screen (AID 1963579). Further: nearly all actives have a fitted effect of over 45% in size. Summed up:
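Cells carrying the p53 response-element beta-lactamase reporter are treated for 16 h at 37 C with test compounds in the presence of human liver microsomes and NADPH (both 0.5 mg/mL final); ATP-based CellTiter-Glo luminescence then reports viability.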

A short description of assay [9]: p53 small molecule agonists, cell-based qHTS assay with rat liver microsomes: qHTS cell viability counter screen (AID 1963580). Further: nearly all actives have a fitted effect of over 45% in size. Summed up:
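Luminescent ATP readout (CellTiter-Glo, 30 min at room temperature) reports viability of p53RE-bla HCT-116 cells after 16 h at 37 C with test compounds under metabolic activation by rat liver microsomes and NADPH at 0.5 mg/mL final each.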

The target of assay [10] is 5-hydroxytryptamine receptor 2A (Homo sapiens) (UniProt P28223). The assay can be described thus: 5-hydroxytryptamine receptor 2A (HTR2A) small molecule antagonists, cell-based qHTS assay (AID 1963586). Further: nearly all actives have a fitted effect of over 45% in size. Summed up: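 CHO cells stably expressing human HTR2A were plated for 18 h at 37 C, then loaded with calcium dye for 1 h. Compounds were preincubated 5 min at room temperature before DOI (4 nM solution) was added. Kinetic fluorescence was read for 3 min.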
Sequence of 5-hydroxytryptamine receptor 2A (Homo sapiens) (P28223 whole entry, looked up): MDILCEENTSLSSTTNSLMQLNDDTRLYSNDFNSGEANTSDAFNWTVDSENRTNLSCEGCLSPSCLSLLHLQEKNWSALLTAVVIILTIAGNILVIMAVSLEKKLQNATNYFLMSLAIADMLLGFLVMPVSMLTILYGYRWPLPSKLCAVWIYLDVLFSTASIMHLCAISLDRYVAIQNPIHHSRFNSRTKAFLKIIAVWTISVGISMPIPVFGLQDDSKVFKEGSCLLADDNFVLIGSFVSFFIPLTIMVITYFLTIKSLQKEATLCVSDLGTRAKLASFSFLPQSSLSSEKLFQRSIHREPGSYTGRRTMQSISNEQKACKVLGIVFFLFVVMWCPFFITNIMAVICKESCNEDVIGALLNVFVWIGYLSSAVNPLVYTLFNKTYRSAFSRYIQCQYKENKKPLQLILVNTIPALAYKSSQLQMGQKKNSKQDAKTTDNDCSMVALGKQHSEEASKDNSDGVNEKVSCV

Assay [11] deals with Muscarinic acetylcholine receptor M1 (Homo sapiens) (UniProt P11229). As to the kind of experiment: Cholinergic receptor muscarinic 1 (CHRM1) small molecule antagonists, cell-based qHTS assay (AID 1963588). Further: nearly all actives have a fitted effect of over 40% in size. Summed up:
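Compounds were tested at 15 concentrations in three independent runs. Dye-loaded CHRM1-CHO cells were exposed 5 min at room temperature before stimulation by acetylcholine added at 50nM. Intracellular calcium was read kinetically on FDSS for 3 min.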

For assay [12] the target is unchanged. As to the kind of experiment: Cholinergic receptor muscarinic 1 (CHRM1) small molecule agonists, cell-based qHTS assay (AID 1963589). Further: nearly all actives have a fitted effect of over 35% in size. Summed up: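 Kinetic fluorescence (1 s intervals) of calcium-sensitive dye in human M1 CHO cells after compound addition; cells pre-incubated 18 h at 37 C/5% CO2 and dye-loaded 1 h.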
Assay [13] is described as follows: cAMP Responsive Elements (CRE) small molecule agonists, cell-based qHTS assay (AID 1963590). Summed up:
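Test agents in DMSO were incubated 3 h at 37 C/5% CO2 with CRE-bla HEK 293T cells seeded 18 h earlier; LiveBLAzer B/G FRET substrate was added and read after 2 h at room temperature.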

Assay [14] in a line: cAMP Responsive Elements (CRE) small molecule antagonists, cell-based qHTS assay (AID 1963591; active means well fitted inhibition curve with a large enough effect in the signal ratio in the repeat runs, not every such curve was filed as active; the % refers to the signal ratio; further: potency means the concentration at half of the fitted maximal effect). Summed up: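 Reporter line CRE-bla HEK 293T in dialyzed-FBS DMEM; cells preincubated 18 h, treated 3 h with compound plus NKH477 (0.25 uM final); LiveBLAzer FRET, 2 h RT.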
In assay [15] the target is Beta-2 adrenergic receptor (Homo sapiens) (UniProt P07550). As to the kind of experiment: Adrenergic beta2 receptor (ADRB2) small molecule antagonists, cell-based qHTS assay (AID 1963592). Further: series mostly up to about 92 µM; nearly all actives have a fitted effect of over 50% in size. Summed up: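 Assay format: CHO-ADRB2 cells, 18-20hr seeding at 37C/5% CO2, then compound plus 1nM isoproterenol agonist mix for 0.5hr RT. Homogeneous time-resolved fluorescence cAMP detection after 1hr, expressed as 665/615 nm ratio.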
Sequence of Beta-2 adrenergic receptor (Homo sapiens) (P07550 whole entry, looked up): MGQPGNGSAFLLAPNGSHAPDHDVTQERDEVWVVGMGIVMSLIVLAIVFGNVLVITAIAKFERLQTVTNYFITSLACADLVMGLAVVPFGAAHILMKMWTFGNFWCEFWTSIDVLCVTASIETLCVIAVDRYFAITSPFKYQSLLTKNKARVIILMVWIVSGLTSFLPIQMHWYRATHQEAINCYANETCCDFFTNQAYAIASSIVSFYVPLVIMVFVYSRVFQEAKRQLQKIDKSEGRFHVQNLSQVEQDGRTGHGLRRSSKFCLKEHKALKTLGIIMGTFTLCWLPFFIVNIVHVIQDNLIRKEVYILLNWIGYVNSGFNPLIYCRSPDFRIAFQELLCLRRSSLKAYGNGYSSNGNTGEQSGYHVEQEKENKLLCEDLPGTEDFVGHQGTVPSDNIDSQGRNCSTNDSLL

Assay [16] has as its target D(2) dopamine receptor (Homo sapiens) (UniProt P14416). The assay can be described thus: Dopamine D2 receptor (DRD2) small molecule agonists, cell-based qHTS assay (AID 1963594). Further: nearly all actives have a fitted effect of over 35% in size. Summed up: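 HEK293 cells stably expressing DRD2 were cultured 24 h at 37 C, then given Ro20-1724 (0.1 mM final) and compounds for 10 min at room temperature. NKH477 (200nM) was then added for 30 min. cAMP was read by HTRF.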

Assay [17] has the same target. As to the kind of experiment: Dopamine D2 receptor (DRD2) small molecule antagonists, cell-based qHTS assay (AID 1963595; active means well fitted inhibition curve with a large enough effect in the signal ratio in the repeat runs, with a control signal flat; the % refers to the signal ratio). Summed up: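 HTRF cAMP read-out at 665 and 620 nm emission (340 nm excitation). Antagonist mode: compounds were tested against 12 nM quinpirole in DRD2-HEK293 cells, with 200 nM NKH477 raising cAMP and 0.1 mM Ro20-1724 blocking its breakdown.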

A short description of assay [18]: p53 small molecule agonists, cell-based qHTS assay: qHTS cell viability counter screen (AID 1963581). Further: nearly all actives have a fitted effect of over 45% in size. Summed up:
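qHTS counter screen: 16 h compound exposure at 37 C of p53RE-bla HCT-116 cells (4,000 per well, seeded 5 h prior), cell viability by ATP luminescence.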

A short description of assay [19]: p53 small molecule agonists, cell-based qHTS assay (AID 1963582; active means well fitted activation curve with a large enough effect in the signal ratio in the repeat runs, not every such curve was filed as active; the % refers to the signal ratio). Summed up:
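Measured: fluorescence from cleaved LiveBLAzer substrate. System: p53RE-bla cells, 16 h compound treatment at 37 C, 2 h substrate step at room temperature.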

In assay [20] the target is 5-hydroxytryptamine receptor 2A (Homo sapiens) (UniProt P28223). As to the kind of experiment: 5-hydroxytryptamine receptor 2A (HTR2A) small molecule agonists, cell-based qHTS assay (AID 1963587). Further: nearly all actives have a fitted effect of over 30% in size. Summed up:
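HTR2A-CHO cells, plated 18 h at 37 C/5% CO2, dye-loaded 1 h at 37 C; compounds in DMSO added by pin tool (agonist mode). Intracellular calcium flux read as kinetic fluorescence on FDSS over 2 min at 1 s intervals.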

Structures are written as SMILES. Where “and” joins values, the source holds several entries; their conditions need not be identical. Equal entries are not always repeated. Results filed as inconclusive are left out. Calls of active or inactive are those of the source. Unless noted, the call rests on the fitted dose curve.

Sequence of Gonadotropin-releasing hormone receptor (Homo sapiens) (P30968 whole entry, looked up): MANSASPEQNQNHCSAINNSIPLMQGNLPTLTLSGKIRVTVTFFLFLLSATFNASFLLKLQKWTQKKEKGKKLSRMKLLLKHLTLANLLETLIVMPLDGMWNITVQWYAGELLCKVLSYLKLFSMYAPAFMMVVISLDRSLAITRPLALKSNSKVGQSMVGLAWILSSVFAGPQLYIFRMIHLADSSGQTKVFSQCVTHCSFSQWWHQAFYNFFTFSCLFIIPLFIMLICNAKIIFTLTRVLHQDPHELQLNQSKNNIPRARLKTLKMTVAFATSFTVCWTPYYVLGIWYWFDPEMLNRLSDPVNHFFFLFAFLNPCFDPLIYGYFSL
Sequence of Muscarinic acetylcholine receptor M1 (Homo sapiens) (P11229 whole entry, looked up): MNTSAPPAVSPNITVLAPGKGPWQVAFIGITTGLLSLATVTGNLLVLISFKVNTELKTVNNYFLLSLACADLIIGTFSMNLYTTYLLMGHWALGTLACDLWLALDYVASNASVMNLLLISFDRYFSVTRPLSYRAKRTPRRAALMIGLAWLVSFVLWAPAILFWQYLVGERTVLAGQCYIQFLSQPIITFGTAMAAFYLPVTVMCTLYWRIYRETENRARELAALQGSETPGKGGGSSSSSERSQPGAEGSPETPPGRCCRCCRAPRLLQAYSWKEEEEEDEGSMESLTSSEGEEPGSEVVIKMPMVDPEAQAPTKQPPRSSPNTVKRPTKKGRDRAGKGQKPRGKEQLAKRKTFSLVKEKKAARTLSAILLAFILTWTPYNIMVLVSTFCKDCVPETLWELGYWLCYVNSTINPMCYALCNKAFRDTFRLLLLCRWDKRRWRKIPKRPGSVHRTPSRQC
Sequence of D(2) dopamine receptor (Homo sapiens) (P14416 whole entry, looked up): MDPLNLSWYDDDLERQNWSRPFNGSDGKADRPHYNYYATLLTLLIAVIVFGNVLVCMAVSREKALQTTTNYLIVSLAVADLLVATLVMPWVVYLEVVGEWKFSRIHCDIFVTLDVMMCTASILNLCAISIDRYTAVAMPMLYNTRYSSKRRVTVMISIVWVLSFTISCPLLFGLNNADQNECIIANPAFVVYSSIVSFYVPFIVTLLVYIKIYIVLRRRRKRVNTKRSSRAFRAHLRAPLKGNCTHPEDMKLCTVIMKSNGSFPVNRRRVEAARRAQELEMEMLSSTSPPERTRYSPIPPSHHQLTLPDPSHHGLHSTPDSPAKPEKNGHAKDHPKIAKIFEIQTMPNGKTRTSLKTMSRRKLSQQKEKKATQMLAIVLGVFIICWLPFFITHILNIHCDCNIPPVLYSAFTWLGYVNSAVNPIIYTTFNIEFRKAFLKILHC

For `O=C1c2c(O)cccc2Cc2cccc(O)c21`, the Potency entry in assay [1], in assay [2], in assay [3], in [4], in assay [5] and in assay [6] was “inactive” each time. Further, the Potency result in assay [7], in [8], in assay [9], in assay [10], in assay [11] and in [12] was “inactive” each time. For the same compound, the Potency result in assay [13], in [14], in assay [15], in assay [16] and in assay [17] was “inactive” throughout.
Turning to `N[C@@H](Cc1cc(I)c(Oc2cc(I)c(O)c(I)c2)c(I)c1)C(=O)O`, the Potency entry in [1], in [2], in [3], in [4], in assay [5] and in [6] was “inactive” each time. Besides, the Potency entry in assay [7], in assay [8], in [18], in assay [19], in [10] and in [20] was “inactive” each time. For the same compound, the Potency entry in [11], in [12], in assay [14], in assay [15], in assay [16] and in assay [17] was “inactive” throughout.
As to `Nc1ncn([C@@H]2O[C@H](CO)[C@@H](O)[C@H]2O)c(=O)n1`, the Potency result in assay [1], in assay [3], in assay [4], in [5], in assay [6] and in [7] was “inactive” throughout. Further, the Potency entry in [8], in [9], in [15], in assay [16] and in [17] was “inactive” each time. The Potency is 30.6 µM (active) and 7.5 µM (active) in [2]; 40.3 µM (active) in [14].
Take `C[Si]1(C)O[Si](C)(C)O[Si](C)(C)O[Si](C)(C)O1`: the Potency result in assay [1], in assay [2], in [3], in assay [4], in [5] and in assay [6] was “inactive” throughout. Moreover, the Potency result in assay [7], in [8], in [9], in [19], in assay [10] and in assay [20] was “inactive” in each case. Besides, the Potency entry in assay [11], in assay [13], in [15] and in assay [16] was “inactive” in each case.
For the compound `CC(C)=CCl`, the Potency entry in assay [1], in assay [2], in [3], in assay [4], in assay [5] and in assay [6] was “inactive” throughout. Moreover, the Potency entry in assay [7], in [8], in assay [18], in assay [19], in assay [10] and in assay [20] was “inactive” each time. The Potency entry in assay [11], in [12], in [13], in assay [14], in assay [15] and in assay [16] was “inactive” throughout. For the same compound, in assay [17], the Potency entry is “inactive”.
In the case of `CCCCCCCC=O`, the Potency entry in assay [1], in assay [2], in assay [3], in assay [4], in assay [5] and in assay [6] was “inactive” throughout. In addition, the Potency result in assay [7], in assay [8], in [18], in [19], in [10] and in assay [20] was “inactive” each time. The Potency entry in [11], in assay [12], in [13], in assay [14], in assay [15] and in [16] was “inactive” throughout. In assay [17], the Potency result is “inactive”.
With `c1ccc2scnc2c1`, the Potency entry in assay [1], in assay [2], in assay [3], in assay [4], in [5] and in [6] was “inactive” throughout. Further, the Potency entry in assay [7], in assay [8], in assay [9], in assay [19], in assay [10] and in assay [20] was “inactive” in each case. Moreover, the Potency result in [12], in assay [13], in assay [14], in assay [15], in assay [16] and in assay [17] was “inactive” in each case.

The values are drawn from PubChem BioAssay (Tox21).
